Assay results taken from PMC7862700, “An all-to-all approach to the identification of sequence-specific readers for epigenetic DNA modifications on cytosine”.

What was measured:
Test in all cases: DAPPL (digital affinity profiling via proximity ligation, sequencing); 10 mM Tris-HCl pH 7.5, 50 mM NaCl, 1 mM DTT, 4% glycerol, room temperature, 30 min; GST-TFs on glutathione beads, 16-mer random dsDNA library, 0.1% formaldehyde crosslink after washing; high values mean tight binding
FEV = molecular target: T1, FEV (Homo sapiens, UniProt Q99581 1-238); details: protein: recombinant; tags: N-terminal GST; dsDNA, one strand shown
T1 sequence: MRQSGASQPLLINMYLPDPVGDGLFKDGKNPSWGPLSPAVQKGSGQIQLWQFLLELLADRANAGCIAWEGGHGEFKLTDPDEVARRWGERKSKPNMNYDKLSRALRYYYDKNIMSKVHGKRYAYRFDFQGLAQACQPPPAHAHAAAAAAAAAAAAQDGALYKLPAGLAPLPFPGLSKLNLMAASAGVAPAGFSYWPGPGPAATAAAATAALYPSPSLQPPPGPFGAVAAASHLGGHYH
Summary of the method: (§1)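 Sequencing on an Illumina NextSeq500 followed washing, crosslinking with 0.1% formaldehyde, proximity ligation (BsaI/T4 ligase, 1 h, 37 °C) and PCR amplification of pools that had been incubated for 30 min at room temperature with 200 nmole of a random double-stranded 16-mer DNA library in Tris/NaCl/DTT/glycerol buffer. Each pool held DNA-barcoded human transcription factors, expressed in yeast as GST fusions and captured on glutathione beads, plus a tag-only sample. Binding signal is a hexamer's read frequency for a factor divided by its frequency in the tag-only sample.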

ETV5 = ETV5 (Homo sapiens, UniProt P41161 1-510); details: protein: recombinant; tags: N-terminal GST; dsDNA, one strand shown
ETV5, sequence (P41161 whole entry): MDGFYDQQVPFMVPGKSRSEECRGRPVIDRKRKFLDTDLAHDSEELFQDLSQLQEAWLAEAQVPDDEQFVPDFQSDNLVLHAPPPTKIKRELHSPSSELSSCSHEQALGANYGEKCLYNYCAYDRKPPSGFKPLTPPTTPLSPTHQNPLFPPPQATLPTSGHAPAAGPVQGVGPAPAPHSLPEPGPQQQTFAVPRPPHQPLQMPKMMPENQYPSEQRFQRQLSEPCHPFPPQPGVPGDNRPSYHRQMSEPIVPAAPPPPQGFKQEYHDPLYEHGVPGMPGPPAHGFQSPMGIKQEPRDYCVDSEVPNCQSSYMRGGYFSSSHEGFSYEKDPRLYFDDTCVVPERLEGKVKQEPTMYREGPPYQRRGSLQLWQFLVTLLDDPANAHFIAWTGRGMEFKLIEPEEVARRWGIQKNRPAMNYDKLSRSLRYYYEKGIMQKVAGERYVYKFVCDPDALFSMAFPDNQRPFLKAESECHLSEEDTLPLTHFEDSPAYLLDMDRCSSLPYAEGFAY
Summary of the method: as §1

HSF1 = HSF1 (Homo sapiens, UniProt Q00613 1-529); details: protein: recombinant; tags: N-terminal GST; chain copies: 3; dsDNA, one strand shown
HSF1, sequence (Q00613 whole entry): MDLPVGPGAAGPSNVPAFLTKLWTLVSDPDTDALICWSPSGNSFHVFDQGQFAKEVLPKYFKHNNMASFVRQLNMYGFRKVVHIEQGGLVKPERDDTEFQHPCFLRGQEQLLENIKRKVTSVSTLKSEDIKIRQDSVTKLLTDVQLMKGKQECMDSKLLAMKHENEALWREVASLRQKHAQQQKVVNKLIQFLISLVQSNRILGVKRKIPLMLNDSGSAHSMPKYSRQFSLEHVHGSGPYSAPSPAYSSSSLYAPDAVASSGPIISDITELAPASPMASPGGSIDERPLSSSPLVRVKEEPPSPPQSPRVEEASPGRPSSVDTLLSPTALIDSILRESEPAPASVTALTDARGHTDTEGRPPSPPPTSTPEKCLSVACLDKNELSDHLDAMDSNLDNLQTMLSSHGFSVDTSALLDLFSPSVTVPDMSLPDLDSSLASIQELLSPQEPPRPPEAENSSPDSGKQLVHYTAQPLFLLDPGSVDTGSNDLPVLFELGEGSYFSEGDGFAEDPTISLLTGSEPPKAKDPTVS
Summary of the method: as §1

SPIC = molecular target: T2, SPIC (Homo sapiens, UniProt Q8N5J4 1-248); details: protein: recombinant; tags: N-terminal GST; dsDNA, one strand shown
T2 sequence: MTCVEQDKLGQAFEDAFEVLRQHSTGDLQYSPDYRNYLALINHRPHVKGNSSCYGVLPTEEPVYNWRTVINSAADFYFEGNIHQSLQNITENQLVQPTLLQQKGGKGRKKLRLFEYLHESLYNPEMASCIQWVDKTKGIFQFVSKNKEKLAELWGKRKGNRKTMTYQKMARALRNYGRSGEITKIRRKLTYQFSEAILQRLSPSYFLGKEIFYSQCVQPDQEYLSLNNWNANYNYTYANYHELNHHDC
Summary of the method: as §1

ELF4 = ELF4 (Homo sapiens, UniProt Q99607 1-663); details: protein: recombinant; tags: N-terminal GST; dsDNA, one strand shown
ELF4, sequence (Q99607 whole entry): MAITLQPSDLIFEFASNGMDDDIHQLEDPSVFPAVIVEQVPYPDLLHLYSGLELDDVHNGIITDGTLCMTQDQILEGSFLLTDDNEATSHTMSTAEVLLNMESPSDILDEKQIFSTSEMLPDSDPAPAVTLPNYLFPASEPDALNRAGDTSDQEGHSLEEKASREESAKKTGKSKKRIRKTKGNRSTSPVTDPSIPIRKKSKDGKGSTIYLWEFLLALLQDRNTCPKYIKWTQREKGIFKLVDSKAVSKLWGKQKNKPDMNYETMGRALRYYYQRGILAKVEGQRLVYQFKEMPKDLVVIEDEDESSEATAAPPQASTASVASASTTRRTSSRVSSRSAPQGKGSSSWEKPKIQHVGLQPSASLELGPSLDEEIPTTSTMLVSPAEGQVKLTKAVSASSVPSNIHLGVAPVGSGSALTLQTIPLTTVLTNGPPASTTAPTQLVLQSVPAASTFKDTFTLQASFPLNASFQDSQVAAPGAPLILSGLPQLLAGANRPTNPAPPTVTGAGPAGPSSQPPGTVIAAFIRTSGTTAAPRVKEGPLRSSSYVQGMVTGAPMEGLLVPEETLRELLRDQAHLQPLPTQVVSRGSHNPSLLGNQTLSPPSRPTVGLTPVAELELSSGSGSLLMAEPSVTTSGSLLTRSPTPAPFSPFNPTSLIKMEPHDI
Summary of the method: as §1

ELK4 = molecular target: T3, ELK4 (Homo sapiens, UniProt P28324-2 1-405); details: protein: recombinant; tags: N-terminal GST; dsDNA, one strand shown
T3 sequence: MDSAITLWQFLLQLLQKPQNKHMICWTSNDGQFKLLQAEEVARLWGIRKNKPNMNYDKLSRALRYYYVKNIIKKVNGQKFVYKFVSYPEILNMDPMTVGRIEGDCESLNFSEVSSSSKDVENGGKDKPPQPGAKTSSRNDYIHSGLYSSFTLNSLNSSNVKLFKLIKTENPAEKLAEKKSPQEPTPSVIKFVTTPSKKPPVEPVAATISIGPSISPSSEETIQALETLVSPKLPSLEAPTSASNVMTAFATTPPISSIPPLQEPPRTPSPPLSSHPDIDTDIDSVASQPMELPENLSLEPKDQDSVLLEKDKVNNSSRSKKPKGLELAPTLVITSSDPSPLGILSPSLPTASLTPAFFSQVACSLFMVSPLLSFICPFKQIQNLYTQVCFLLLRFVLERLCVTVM
Summary of the method: as §1

ETV2 = molecular target: T4, ETV2 (Homo sapiens, UniProt O00321 1-342); details: protein: recombinant; tags: N-terminal GST; dsDNA, one strand shown
T4 sequence: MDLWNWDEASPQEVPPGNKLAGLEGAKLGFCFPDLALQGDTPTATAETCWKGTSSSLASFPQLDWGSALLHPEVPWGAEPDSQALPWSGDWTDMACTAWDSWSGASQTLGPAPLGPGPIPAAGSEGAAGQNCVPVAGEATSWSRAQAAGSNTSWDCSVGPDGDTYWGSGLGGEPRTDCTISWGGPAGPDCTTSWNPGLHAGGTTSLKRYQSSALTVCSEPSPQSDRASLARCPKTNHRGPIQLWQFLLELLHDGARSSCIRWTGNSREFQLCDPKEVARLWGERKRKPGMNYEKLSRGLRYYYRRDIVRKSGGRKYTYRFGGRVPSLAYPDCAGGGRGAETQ
Summary of the method: as §1

ELF3 = molecular target: T5, ELF3 (Homo sapiens, UniProt P78545 1-371); details: protein: recombinant; tags: N-terminal GST; dsDNA, one strand shown
T5 sequence: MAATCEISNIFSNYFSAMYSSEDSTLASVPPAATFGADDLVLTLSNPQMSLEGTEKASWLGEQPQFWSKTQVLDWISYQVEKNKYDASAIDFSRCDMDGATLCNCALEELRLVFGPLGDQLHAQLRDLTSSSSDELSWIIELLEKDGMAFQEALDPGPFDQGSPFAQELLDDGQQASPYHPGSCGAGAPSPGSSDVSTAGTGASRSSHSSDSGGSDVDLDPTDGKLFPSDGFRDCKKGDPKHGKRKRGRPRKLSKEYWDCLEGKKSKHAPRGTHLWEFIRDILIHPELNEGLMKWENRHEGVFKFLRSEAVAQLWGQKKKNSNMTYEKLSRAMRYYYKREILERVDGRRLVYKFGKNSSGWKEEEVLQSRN
Summary of the method: as §1

CRX = CRX (Homo sapiens, UniProt O43186 1-299); details: protein: recombinant; tags: N-terminal GST; dsDNA, one strand shown
CRX, sequence (O43186 whole entry): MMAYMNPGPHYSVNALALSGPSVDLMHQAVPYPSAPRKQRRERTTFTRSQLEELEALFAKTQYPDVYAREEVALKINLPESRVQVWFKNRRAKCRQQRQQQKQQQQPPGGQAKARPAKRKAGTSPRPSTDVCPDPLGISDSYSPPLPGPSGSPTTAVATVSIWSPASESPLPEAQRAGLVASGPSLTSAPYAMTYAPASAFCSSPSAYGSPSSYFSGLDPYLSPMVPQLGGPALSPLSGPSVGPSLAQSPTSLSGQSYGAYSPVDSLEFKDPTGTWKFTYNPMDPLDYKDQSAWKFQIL
Summary of the method: as §1

ETV1 = ETV1 (Homo sapiens, UniProt P50549 1-477); details: protein: recombinant; tags: N-terminal GST; dsDNA, one strand shown
ETV1, sequence (P50549 whole entry): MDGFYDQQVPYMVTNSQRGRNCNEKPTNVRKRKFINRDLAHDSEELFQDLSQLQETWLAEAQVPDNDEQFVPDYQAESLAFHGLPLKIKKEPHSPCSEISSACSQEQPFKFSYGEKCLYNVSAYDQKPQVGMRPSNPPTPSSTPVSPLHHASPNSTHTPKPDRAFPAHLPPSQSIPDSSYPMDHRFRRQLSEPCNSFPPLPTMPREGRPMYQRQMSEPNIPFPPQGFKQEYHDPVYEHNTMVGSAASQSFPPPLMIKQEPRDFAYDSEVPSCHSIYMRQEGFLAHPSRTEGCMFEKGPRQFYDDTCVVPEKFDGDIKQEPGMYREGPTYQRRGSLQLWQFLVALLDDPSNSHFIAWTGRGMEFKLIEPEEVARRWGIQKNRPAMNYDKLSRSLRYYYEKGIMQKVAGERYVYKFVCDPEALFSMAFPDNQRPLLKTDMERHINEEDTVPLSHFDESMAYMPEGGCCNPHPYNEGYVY
Summary of the method: as §1

ETV3L = molecular target: T6, ETV3L (Homo sapiens, UniProt Q6ZN32 1-361); details: protein: recombinant; tags: N-terminal GST; dsDNA, one strand shown
T6 sequence: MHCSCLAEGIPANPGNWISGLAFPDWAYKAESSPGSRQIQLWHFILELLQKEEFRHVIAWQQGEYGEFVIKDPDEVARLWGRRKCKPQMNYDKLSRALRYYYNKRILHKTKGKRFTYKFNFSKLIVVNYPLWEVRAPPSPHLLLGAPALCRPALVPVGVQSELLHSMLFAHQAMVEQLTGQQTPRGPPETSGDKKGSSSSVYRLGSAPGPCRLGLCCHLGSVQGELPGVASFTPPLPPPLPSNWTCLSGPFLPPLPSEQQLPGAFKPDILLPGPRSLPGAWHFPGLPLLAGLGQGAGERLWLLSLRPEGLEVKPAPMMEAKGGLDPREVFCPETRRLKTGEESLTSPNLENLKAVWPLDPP
Summary of the method: as §1

ETS2 = molecular target: T7, ETS2 (Homo sapiens, UniProt P15036 1-469); details: protein: recombinant; tags: N-terminal GST; dsDNA, one strand shown
T7 sequence: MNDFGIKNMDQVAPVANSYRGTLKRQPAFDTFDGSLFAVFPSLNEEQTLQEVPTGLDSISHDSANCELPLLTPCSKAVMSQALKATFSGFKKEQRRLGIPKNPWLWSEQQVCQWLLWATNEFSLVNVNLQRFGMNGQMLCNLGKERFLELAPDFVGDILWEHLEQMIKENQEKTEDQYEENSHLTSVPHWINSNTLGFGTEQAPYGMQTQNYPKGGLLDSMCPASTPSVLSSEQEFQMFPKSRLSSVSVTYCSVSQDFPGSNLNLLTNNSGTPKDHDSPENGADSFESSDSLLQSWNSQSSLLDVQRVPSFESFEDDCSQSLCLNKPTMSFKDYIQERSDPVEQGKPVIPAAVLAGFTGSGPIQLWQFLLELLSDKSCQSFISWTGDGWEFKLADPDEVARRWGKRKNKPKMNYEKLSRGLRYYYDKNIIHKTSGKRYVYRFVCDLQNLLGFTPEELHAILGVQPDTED
Summary of the method: as §1

SPDEF = molecular target: T8, SPDEF (Homo sapiens, UniProt O95238 1-335); details: protein: recombinant; tags: N-terminal GST; dsDNA, one strand shown
T8 sequence: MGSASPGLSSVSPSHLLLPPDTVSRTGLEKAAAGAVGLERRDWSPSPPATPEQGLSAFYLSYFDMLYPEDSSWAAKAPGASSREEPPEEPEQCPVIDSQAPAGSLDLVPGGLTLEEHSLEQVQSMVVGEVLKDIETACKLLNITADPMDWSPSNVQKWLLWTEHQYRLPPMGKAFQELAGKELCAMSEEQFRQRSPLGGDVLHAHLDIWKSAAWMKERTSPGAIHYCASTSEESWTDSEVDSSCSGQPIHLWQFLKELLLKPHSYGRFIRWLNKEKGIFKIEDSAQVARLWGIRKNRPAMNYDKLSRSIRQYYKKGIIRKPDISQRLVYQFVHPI
Summary of the method: as §1

ETV7 = molecular target: T9, ETV7 (Homo sapiens, UniProt Q9Y603 1-341); details: protein: recombinant; tags: N-terminal GST; dsDNA, one strand shown
T9 sequence: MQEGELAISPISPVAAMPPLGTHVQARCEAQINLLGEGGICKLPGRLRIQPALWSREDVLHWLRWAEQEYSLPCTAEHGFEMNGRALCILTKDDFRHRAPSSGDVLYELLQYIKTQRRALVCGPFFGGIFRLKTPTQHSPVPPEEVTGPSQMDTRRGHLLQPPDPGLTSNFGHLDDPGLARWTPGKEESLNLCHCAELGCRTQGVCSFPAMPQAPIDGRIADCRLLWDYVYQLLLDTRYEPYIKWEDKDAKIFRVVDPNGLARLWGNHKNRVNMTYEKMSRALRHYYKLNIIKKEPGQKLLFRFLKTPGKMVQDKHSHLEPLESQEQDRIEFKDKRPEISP
Summary of the method: as §1

ELF5 = molecular target: T10, ELF5 (Homo sapiens, UniProt Q9UKW6-2 1-255); details: protein: recombinant; tags: N-terminal GST; dsDNA, one strand shown
T10 sequence: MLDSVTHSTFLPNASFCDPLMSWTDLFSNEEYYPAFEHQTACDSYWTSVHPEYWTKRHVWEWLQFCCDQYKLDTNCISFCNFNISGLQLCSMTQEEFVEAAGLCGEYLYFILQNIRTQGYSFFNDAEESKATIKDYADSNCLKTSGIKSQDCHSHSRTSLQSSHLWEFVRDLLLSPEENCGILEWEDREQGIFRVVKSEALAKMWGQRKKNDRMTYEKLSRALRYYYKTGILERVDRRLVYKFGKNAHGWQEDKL
Summary of the method: as §1

ETV6 = ETV6 (Homo sapiens, UniProt P41212 1-452); details: protein: recombinant; tags: N-terminal GST; dsDNA, one strand shown
ETV6, sequence (P41212 whole entry): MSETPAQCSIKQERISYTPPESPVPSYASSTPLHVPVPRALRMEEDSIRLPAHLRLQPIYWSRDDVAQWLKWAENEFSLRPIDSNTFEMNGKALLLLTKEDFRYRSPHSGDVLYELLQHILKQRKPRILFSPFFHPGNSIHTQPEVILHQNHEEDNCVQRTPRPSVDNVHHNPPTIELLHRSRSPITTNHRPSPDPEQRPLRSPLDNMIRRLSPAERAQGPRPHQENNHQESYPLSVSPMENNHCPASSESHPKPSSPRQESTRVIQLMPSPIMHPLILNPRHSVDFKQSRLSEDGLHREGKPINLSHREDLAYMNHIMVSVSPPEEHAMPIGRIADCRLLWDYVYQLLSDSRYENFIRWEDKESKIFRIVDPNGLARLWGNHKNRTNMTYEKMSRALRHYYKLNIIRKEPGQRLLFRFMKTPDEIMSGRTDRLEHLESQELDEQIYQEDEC
Summary of the method: as §1

With TAGTCC the binding signal (FEV) was 1.07 fold enrichment (6-mer frequency, TF over GST control), the binding signal (ETV5) was 1.14 fold enrichment (6-mer frequency, TF over GST control) and the binding signal (HSF1) was 1.21 fold enrichment (6-mer frequency, TF over GST control). For the same sequence, the binding signal (SPIC) was 1.16 fold enrichment (6-mer frequency, TF over GST control), the binding signal (ELF4) was 1.07 fold enrichment (6-mer frequency, TF over GST control) and the binding signal (ELK4) was 1.12 fold enrichment (6-mer frequency, TF over GST control). For the same sequence, the binding signal (ETV2) was 1.21 fold enrichment (6-mer frequency, TF over GST control), the binding signal (ELF3) was 1.13 fold enrichment (6-mer frequency, TF over GST control) and the binding signal (CRX) was 1.38 fold enrichment (6-mer frequency, TF over GST control). The binding signal (ETV1) was 1.1 fold enrichment (6-mer frequency, TF over GST control), the binding signal (ETV3L) was 1.12 fold enrichment (6-mer frequency, TF over GST control) and the binding signal (ETS2) was 1.06 fold enrichment (6-mer frequency, TF over GST control). The binding signal (SPDEF) was 1.2 fold enrichment (6-mer frequency, TF over GST control), the binding signal (ETV7) was 1.13 fold enrichment (6-mer frequency, TF over GST control) and the binding signal (ELF5) was 1.06 fold enrichment (6-mer frequency, TF over GST control). The binding signal (ETV6) was 1.14 fold enrichment (6-mer frequency, TF over GST control).
